In PubChem BioAssay (Tox21):
Results filed as inconclusive are left out. A call without a number means that no potency is given here. A number with no mark means an inactive call. Calls of active or inactive are those of the source. Unless noted, the call rests on the fitted dose curve.

test: qHTS assay to identify small molecule agonists of the endoplasmic reticulum stress response signaling pathway (AID 1159516; active means well fitted activation curve with a large enough effect in the signal ratio in the repeat runs, not every such curve was filed as active; the % refers to the signal ratio); conditions: ESRE-bla HeLa, ER stress beta-lactamase reporter, 5 h; series mostly up to 61 µM
Summary of the method: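 Cells are seeded at 1,500 per well and incubated overnight. Compounds in DMSO are added for 5 hr at 37 C, then beta-lactamase FRET substrate for 2 hr at room temperature, and fluorescence at 460 and 530 nm is measured.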

SMILES	outcome	activation
CCCCN	inactive	–
CCCCCCOc1ccccc1C(N)=O	inactive	–
C=C(C)C(=O)OCCN(CC)CC	inactive	–
CCCOC(OCCC)OCCC	inactive	–
CCOCCOCCOCC	inactive	–
CCc1ccc(C=O)cc1	inactive	–
C[Si](C)=O	–	-1.7% [at 6.95 µM]
COCCOC(=O)C1=C(C)NC(C)=C(C(=O)OC(C)C)C1c1cccc([N+](=O)[O-])c1 (stereo unspecified)	inactive	–
O=C(O)Cc1ccc(Cl)cc1Cl	inactive	–
CC(CN)CC(C)(C)CCN (stereo unspecified)	inactive	–
NNc1nnc(NN)c2ccccc12	inactive	–
COC(=O)[C@@H]1[C@H]2C[C@H]3c4[nH]c5ccccc5c4CCN3C[C@@H]2CC[C@@H]1O	inactive	–
Cc1ccccc1N=O	inactive	–

test: qHTS assay to identify small molecule agonists of the endoplasmic reticulum stress response signaling pathway - cell viability counter screen (AID 1159517); conditions: ESRE-bla HeLa viability, CellTiter-Glo luminescence, 5 h; series mostly up to 61 µM;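 further: HeLa cells carrying an ER stress response element beta-lactamase reporter; nearly all actives have a fitted effect of over 50% in size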
Summary of the method: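 Steps: seed 1,500 ESRE-bla HeLa cells per well; incubate overnight at 37 C, 5% CO2; add compounds in DMSO for 5 hr; run FRET substrate 2 hr RT; add CellTiter-Glo, wait 30 min, read luminescence.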

SMILES	Potency	activity change, negative = cytotoxicity
CC(C)OC(=O)CCCCC(=O)OC(C)C	inactive	–
CC(=O)Nc1ccc(S(=O)(=O)Nc2ccc([N+](=O)[O-])cc2)cc1	inactive	–
Cc1ccc(S(=O)(=O)O)c(C)c1	inactive	–
CCCCNc1ccc(C(=O)OCCN(C)C)cc1	inactive	–
COc1ccc2c(c1)C(=O)N(CCc1ccc(S(=O)(=O)NC(=O)NC3CCCCC3)cc1)C(=O)C2(C)C	inactive	–
CCN(C)C(=O)Oc1cccc([C@H](C)N(C)C)c1	inactive	–
CC(C)CCCCOC(=O)c1ccccc1C(=O)OCCCCC(C)C	inactive	–
C=C(C)C(=O)OCC(C)(C)COC(=O)C(=C)C	inactive	–
CC(=O)Nc1cccc(C)c1	inactive	–
CC(C)(C)c1nnc(NS(=O)(=O)c2ccc(N)cc2)s1	inactive	–
OCCN(CCO)c1cccc(Cl)c1	inactive	–
COc1cc2c(cc1OC)[C@@H]1CC(=O)[C@@H](CC(C)C)CN1CC2	inactive	–
O=C(c1ccc(O)cc1)c1ccc(O)c(O)c1O	inactive	–
CCCCNC1CC(C)(C)NC(C)(C)C1	inactive	–
CCO[Si](CCCS)(OCC)OCC	inactive	–
CC(CC=O)CCCC(C)(C)O (stereo unspecified)	inactive	–
CCCCCCOC(=O)CC	inactive	–
O=C(O)CCSSCCC(=O)O	inactive	–
O=C1CCCC(=O)O1	inactive	–

SMILES	Potency	activity change, negative = cytotoxicity
CCCCCOC(=O)CCC	inactive	–
CCCC/C=C\CCCCCCCCCC=O	inactive	–
CCOC(=O)c1ccc(OC(=O)CCCCCN=C(N)N)cc1	inactive	–
C=C(C)C(=O)OCc1ccccc1	inactive	–
COP(=O)(OC)OC(c1ccc(Cl)cc1)P(=O)(OC)OC (stereo unspecified)	inactive	–
NS(=O)(=O)c1ccc(NC(=O)CCC(=O)O)cc1	inactive	–
CCCCN	inactive	–
CCCCCCOc1ccccc1C(N)=O	inactive	–
C=C(C)C(=O)OCCN(CC)CC	inactive	–
CCCOC(OCCC)OCCC	inactive	–
CCOCCOCCOCC	inactive	–
CCc1ccc(C=O)cc1	inactive	–
C[Si](C)=O	–	-12.1% [at 6.95 µM]
COCCOC(=O)C1=C(C)NC(C)=C(C(=O)OC(C)C)C1c1cccc([N+](=O)[O-])c1 (stereo unspecified)	inactive	–
O=C(O)Cc1ccc(Cl)cc1Cl	inactive	–
CC(CN)CC(C)(C)CCN (stereo unspecified)	inactive	–
NNc1nnc(NN)c2ccccc12	inactive	–
COC(=O)[C@@H]1[C@H]2C[C@H]3c4[nH]c5ccccc5c4CCN3C[C@@H]2CC[C@@H]1O	inactive	–
Cc1ccccc1N=O	inactive	–
